In PubChem BioAssay (EPA / NIEHS):
Where “and” joins values, the source holds several entries; their conditions need not be identical. Equal entries are not always repeated. Results filed as inconclusive are left out. Calls of active or inactive are those of the source. Rule for the calls: active = hit-call score of the fitted dose curve at least 0.9, where 1 is the maximum; inconclusive = response in the unintended direction; inactive = score below 0.9.

Assay: ATG_XTT_Cytotoxicity: Cytotoxicity Assessment in the Attagene TRANS-FACTORIAL HepG2 Assay (AID 2283584);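 for AC50: cells exposed to compound for 24 h before reading; active means loss of viability signal versus DMSO baseline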
In short: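 Viability endpoint from XTT after 24 h chemical exposure of reporter-transfected human HepG2 liver cells; signal loss fitted relative to DMSO negative control.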
With `ClCc1ccccc1CCl` the outcome was “inactive”. For `Fc1cccc(Cl)c1CCl`, the outcome was “inactive”. For `O=C/C(Cl)=C(/Cl)C(=O)O`, the outcome was “inactive”. With `C=CCN=C=S` the outcome was “inactive”. For `COc1ccc([N+](=O)[O-])cc1O`, the outcome was “inactive”. For `O=C1C=CC(=O)c2ccccc21`, the AC50 was 49.2 µM (active). With `COC(=O)c1cc(Oc2ccc(Cl)cc2Cl)ccc1[N+](=O)[O-]` the outcome was “inactive”. For `CC1(C)COP(Oc2ccccc2)OC1`, the outcome was “inactive”. With `Cc1ccc(CCl)cc1` the outcome was “inactive”. For `O=S1OC[C@@H]2[C@H](CO1)[C@]1(Cl)C(Cl)=C(Cl)[C@@]2(Cl)C1(Cl)Cl` (stereo partly specified), the outcome was “inactive”. For `C[N+](C)(C)Cc1ccccc1`, the outcome was “inactive”. In the case of `CNC(=O)N(C)c1nc2ccccc2s1`, the outcome is reported as “inactive”. With `O=c1[nH]c2ccccc2n1C1CCN(CCCC(c2ccc(F)cc2)c2ccc(F)cc2)CC1` the AC50 was 18.1 µM (active). For `c1ccc2sc(SNC3CCCCC3)nc2c1`, the outcome was “inactive”. For `CCCCC(CC)COC(=O)Cl` (stereo unspecified), the outcome was “inactive”. With `Cc1ccccc1OP(=O)(Oc1ccccc1)Oc1ccccc1` the outcome was “inactive”. In the case of `C[CH2][Hg][S]c1ccccc1C(=O)O`, the outcome is reported as “inactive”. For `CC(O)(CS(=O)(=O)c1ccc(F)cc1)C(=O)Nc1ccc(C#N)c(C(F)(F)F)c1` (stereo unspecified), the outcome was “inactive”. In the case of `O=[N+]([O-])c1ccc(Cl)c([N+](=O)[O-])c1`, the AC50 is reported as 20.2 µM (active). In the case of `CC(C)(c1ccc(O)c(-c2ccccc2)c1)c1ccc(O)c(-c2ccccc2)c1`, the AC50 is reported as 22.2 µM (active). For `Nc1ccc(N)cc1`, the outcome was “inactive”. With `Cc1cc(Cl)ccc1N` the outcome was “inactive”. For `CCCCCCCCCCCCOS(=O)(=O)O`, the outcome was “inactive”. For `OC(Cc1ccccc1Cl)(Cn1[nH]cnc1=S)C1(Cl)CC1` (stereo unspecified), the outcome was “inactive”. In the case of `Cc1cccc(OP(=O)(Oc2cccc(C)c2)Oc2cccc(C)c2)c1`, the outcome is reported as “inactive”. With `C1CN2CCN1CC2` the outcome was “inactive”. In the case of `CC(c1ccccc1)(c1ccc(O)cc1)c1ccc(O)cc1`, the AC50 is reported as 40.4 µM (active). In the case of `C=CCOC(N)=O`, the outcome is reported as “inactive”. For `O=C(O)CC(O)(CC(=O)O)C(=O)O`, the outcome was “inactive”. For `CC(C)N(C(=O)CCl)c1ccccc1`, the AC50 was 31.2 µM (active). In the case of `O=c1oc2ccccc2c(O)c1C(CC(O)c1ccc(-c2ccc(Br)cc2)cc1)c1ccccc1` (stereo unspecified), the outcome is reported as “inactive”. In the case of `CCOC(=O)Cc1ccccc1`, the outcome is reported as “inactive”. With `CCOC(=O)OC1=C(c2cc(C)ccc2C)C(=O)NC12CCC(OC)CC2` (stereo unspecified) the outcome was “inactive”. For `O=[N+]([O-])c1ccc(Nc2ccccc2)cc1`, the outcome was “inactive”. With `COc1nn(C(=O)NS(=O)(=O)c2ccccc2OC(F)(F)F)c(=O)n1C` the outcome was “inactive”. With `[Cl][Sn]([c]1ccccc1)([c]1ccccc1)[c]1ccccc1` the AC50 was 1.73 µM (active) and 986 nM (active).
